Hit rate of the full screen: of about 220,000 compounds, about 16,000 (7.3%) were called active. Inconclusive results (about 25%) are left out. The sample as a whole holds a higher share of actives than the screen did. Values without a mark were called inactive. The call rests on the fitted dose curve; in most records, active means well fitted inhibition curve with a large enough effect (not every such curve was filed as active); inconclusive means small, poorly fitted or top-dose-only effect, or another doubt; inactive means no such curve, though single readings can be large or run the other way.
These compounds were tested against Aldehyde dehydrogenase 1A1 (Homo sapiens) (UniProt P00352) (assay: qHTS Assay for Inhibitors of Aldehyde Dehydrogenase 1 (ALDH1A1)). Details: Purified ALDH1A1, NADH fluorescence, propionaldehyde substrate; series mostly up to 75.3 µM; activity, negative = inhibition: at the top concentration.
Aldehyde dehydrogenase 1A1 (Homo sapiens), sequence (P00352 whole entry, looked up): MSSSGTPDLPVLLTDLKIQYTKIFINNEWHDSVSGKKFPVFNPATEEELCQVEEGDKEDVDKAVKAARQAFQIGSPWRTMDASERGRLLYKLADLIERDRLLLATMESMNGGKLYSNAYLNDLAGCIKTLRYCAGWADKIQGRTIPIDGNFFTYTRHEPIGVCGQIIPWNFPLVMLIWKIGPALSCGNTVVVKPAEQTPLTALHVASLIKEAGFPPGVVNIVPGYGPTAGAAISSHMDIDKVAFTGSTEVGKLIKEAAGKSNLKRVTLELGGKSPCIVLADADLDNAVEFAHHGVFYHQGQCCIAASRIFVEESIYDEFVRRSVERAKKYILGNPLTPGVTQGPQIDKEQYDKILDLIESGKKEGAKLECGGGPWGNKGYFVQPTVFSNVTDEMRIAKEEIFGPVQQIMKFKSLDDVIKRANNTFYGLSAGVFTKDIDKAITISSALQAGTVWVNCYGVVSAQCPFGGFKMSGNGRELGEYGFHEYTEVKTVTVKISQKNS
Potency means the concentration at half of the fitted maximal effect.
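Wherever activity, negative = inhibition is given: plate controls were no enzyme wells and a reference inhibitor.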

Structure (SMILES) | activity, negative = inhibition | Potency
COc1ccc(C(=O)CSc2nccc(=O)[nH]2)cc1 | -7.29% | –
Cc1ccc(S(=O)(=O)N(C)CC(=O)N2CCc3ccccc32)cc1 | -14.1% | –
O=C(O)Cc1ccc(NCc2ccccc2Cl)cc1 | 9.94% | –
Cc1cccc(NC(=O)Nc2ccc3c(c2)OCO3)n1 | -5.97% | –
CC(=O)Nc1cccc(-c2nc3ccccc3s2)c1C | -0.337% | –
Cc1ccc2[nH]c(C)c(CCNC(=O)NC3CCCCC3)c2c1 | 5.15% | –
COc1ccccc1N1CCN(c2ccc([N+](=O)[O-])nc2)CC1 | -3.73% | –
Cc1cc(C)cc(N)c1 | – | 25.1 µM (active)
CCOC(=O)c1cn(Cc2cccc(C)c2)nn1 | -9.64% | –
CCOC(=O)CSc1ccccn1 | -3.83% | –
Cc1nc(-c2ccc(Cl)cc2)sc1C(=O)CBr | – | 12.6 µM (active)
COc1ccc(N2C(=O)C(O)C2c2ccc(C)cc2)cc1 (stereo not given) | -1.47% | –
COc1ccc(NC(=S)NCC2CCN(c3ccc(OC)cc3)C2)cc1 (stereo not given) | – | 35.5 µM (active)
O=C(CCC(=O)OCc1ccc(Cl)cc1)Nc1ccccc1 | -1.17% | –
Cc1cc(Cl)ccc1C(=O)C1CCCN(C(=O)CCN2CCCO2)C1 (stereo not given) | -15.5% | –
O=C(O)c1ccc2c3c(cccc13)C(=O)N(OS(=O)(=O)c1ccccc1)C2=O | -18.5% | –
CCCCNC(=O)Nc1c(C)cc(SC#N)cc1C | – | 0.562 µM (active)
NS(=O)(=O)c1ccc(NC(=O)COC(=O)c2ccc(Cl)nc2)cc1 | 13.1% | –
COc1ccc(-c2ccc(CCC(=O)O)n2NC(=O)c2ccc(C(C)(C)C)cc2)cc1 | – | 2.24 µM (active)
CCOC(=O)Nc1ccccc1N1C(=O)c2ccccc2C1=O | 10.7% | –
COc1cccc(-n2c(=S)[nH]c3c(oc4ccccc43)c2=O)c1 | -11.3% | –
O=C(COC(=O)c1cc(S(=O)(=O)N2CCCCC2)ccc1Cl)NCc1ccco1 | 0.76% | –
COc1ccc(CCn2nnnc2C(c2ccccc2)N2CCN(C)CC2)cc1OC (stereo not given) | -4.68% | –
Cc1ccc(C)c(NC(=O)CCC(=O)NNC(=O)c2cccs2)c1 | 1.54% | –
CC1CCCN(C(=O)c2ccc3c(c2)C(=O)N(CCC2=CCCCC2)C3=O)C1 (stereo not given) | – | 0.501 µM (active)
Cc1ccnc2nc(C(=O)OCC(=O)N(CC(C)C)CC(C)C)nn12 | -1.78% | –
NC(=O)COc1ccc(C23CC4CC(CC(C4)C2)C3)cc1 | -1.21% | –

Structure (SMILES) | activity, negative = inhibition | Potency
COc1ccc(/C=N/N=C2/C(=O)Nc3ccccc32)cc1O | -10.8% | –
C/C(=N\N)c1c(-c2ccccc2)c2cc(Br)ccc2[nH]c1=O | 0.869% | –
NNC(=O)c1cnn(-c2ccccc2)c1C(F)(F)F | – | 11.2 µM (active)
CNC(=O)c1ccc(NC(=O)c2cccc(C(F)(F)F)c2)cc1 | 2.1% | –
CSCCC(NC(=O)c1ccc(=O)n(C)n1)c1nc2ccccc2[nH]1 (stereo not given) | 11.8% | –
Cc1cc(Cl)ccc1NC(=S)NCCCN1CCCC1=O | 6.05% | –
Cn1cc(CN2CCC(C(O)CCc3ccccc3)CC2)c(-c2ccccc2F)n1 (stereo not given) | 7.67% | –
CCC1(CC)Cc2ccccc2-c2nc3ccccc3c(=O)n21 | – | 15.8 µM (active)
COc1cc(SC)ccc1C(=O)Nc1cc(C)ccn1 | – | 22.4 µM (active)
O=C(CCc1ccccc1)NCCc1cccs1 | 2.95% | –
CN(CCc1ccccn1)C(=O)CCC1CCCN(Cc2ccccc2OC(F)F)C1 (stereo not given) | 11.8% | –
Cc1c(NC(=O)CCCOc2ccccc2)cccc1[N+](=O)[O-] | -17.8% | –
C=CCOC(=O)c1ccccc1C(=O)OCC=C | -5.89% | –
Cc1ccccc1CN1CCN(C(=O)c2cccc(F)c2)CC1 | – | 15.8 µM (active)
O=C(CSc1nnc(C2CC2)n1Cc1ccccc1)Nc1cccnc1Cl | 6.58% | –
COc1ccc(C(c2nnnn2C2CCCCC2)N2CCN(c3ccccc3F)CC2)cc1 (stereo not given) | -12.1% | –
CCCCc1ccc(NC(=S)NCCCN2CCOCC2)cc1 | -12.3% | –
O=C(NCc1ccco1)c1ccc(Cn2c(=O)c3sccc3n(Cc3ccc(F)cc3)c2=O)cc1 | 7.09% | –
O=C1N=C(N2CCOCC2)S/C1=C\C=C/c1ccccc1 | 0.576% | –
Clc1ccc(-c2ncc3ccccn23)c(Cl)c1 | -5.79% | –
Cc1ccc(OC(=O)c2cc3ccccc3o2)cc1 | -11% | –
CC(C)C(C)(C#N)NC(=O)CSc1nncn1-c1ccccc1 (stereo not given) | 2.04% | –
O=[n+]1c2c(n([O-])c3cc(Br)ccc31)CCC2 | – | 31.6 µM (active)
CCCCNC(=O)c1ccccc1NC(=O)c1ccccc1N(C)S(C)(=O)=O | – | 22.4 µM (active)
CCc1ccc(NC(=O)CSc2nc3ccccc3c(=O)n2CCN2CCOCC2)cc1 | -6.19% | –
O=C(CC(O)(C(F)(F)F)C(F)(F)F)Nc1ccc(Cl)c(Cl)c1 | -4.42% | –
Cc1ccc(C(=O)CS(C)(=O)=O)cc1 | -3.97% | –

Structure (SMILES) | activity, negative = inhibition | Potency
Clc1cc(-c2ccc(/C=N/n3cnnc3)o2)ccc1Br | 9.2% | –
COc1ccc(OC)c(C(=O)c2ccc(C(=O)O)cc2)c1 | 20.8% | –
CCn1c(-c2cc(OC)ccc2OC)csc1=Nc1c(C)n(C)n(-c2ccccc2)c1=O | – | 22.4 µM (active)
C[C@H]1Cc2c(-c3ccccc3)nc3c(c2CO1)CN(C(=O)C1CC1)CC3 | 8.3% [at 13.5 µM] | –
COc1ccc(C(=O)CSc2nc(C)cc(C)n2)cc1[N+](=O)[O-] | – | 2.24 µM (active)
COc1ccc(C(=O)Nc2ccc(S(=O)(=O)NC(C)C)cc2)cc1 | 1.37% | –
COC(=O)c1cc2c(ccn2C)n1C | – | inactive
Cc1ccc(CC(=O)Nc2cccc(C#N)c2)cc1 | -3.78% | –
Cc1ccc(Cl)cc1NC(=O)COC(=O)C1CCCCC1 | 4% | –
Cc1nc2cnc(Nc3ccccc3)nc2n(Cc2ccc(F)cc2)c1=O | -0.0659% | –
CSc1ccc(CN(C)CC(=O)NCc2ccc(F)cc2)cc1 | -7.51% | –
Cc1ccc(S(=O)(=O)NCC(=O)OCC(=O)N2CCc3ccccc32)cc1 | 0.157% | –
Cc1ccc(-n2c(O)c(C=Nc3ccc(S(=O)(=O)Nc4ncccn4)cc3)c3ccccc3c2=O)cc1C | 5.14% | –
C/C(=N\Nc1nc(Nc2ccccc2)nc(N2CCOCC2)n1)c1cccs1 | 1.01% | –
Cc1ccc(C(=O)NCC(=O)O)cc1S(=O)(=O)N1CCCCC1 | 2.98% | –
COc1ccc(Cl)cc1NC(=O)NC(C)C(C)(C)C (stereo not given) | 10.4% | –
OC(CNCc1ccc(Cl)c(Cl)c1)c1ccccc1 (stereo not given) | 3.1% | –
Cc1[nH]c(=O)c(C(=O)/C=C/c2ccccc2)c2c1CCCC2 | 4.06% | –
O=C(CN1CCN(c2ncccn2)CC1)Nc1ccccc1C(F)(F)F | 3.02% | –
CS(=O)(=O)N(CC(=O)N1CCCC1)Cc1ccccc1 | 5.09% | –
COc1ccccc1-c1nc(SC)n[nH]1 | 2.27% | –
CN(c1ccc(OCC(=O)OCC(=O)Nc2cccc([N+](=O)[O-])c2)cc1)S(=O)(=O)c1ccc(F)cc1 | 2.62% | –
O=c1oc(/C=C/c2ccccc2)nc2ccccc12 | 5.64% | –
O=C(Nn1c(-c2ccccc2)nc2ccccc2c1=O)c1ccc([N+](=O)[O-])cc1 | 2.11% | –
COc1cccc(CNC(=O)CCC2CCCN(Cc3ccc(OC(F)F)cc3)C2)c1 (stereo not given) | 8.18% | –
Cc1cccc(C)c1OCC(=O)NC(Cc1c[nH]c2ccccc12)C(=O)O (stereo not given) | 6.38% | –
O=C(Nc1cc(S(=O)(=O)N2CCOCC2)ccc1Cl)c1cc(=O)c2ccccc2o1 | -1.3% | –

Structure (SMILES) | activity, negative = inhibition | Potency
CCc1nnc(NS(=O)(=O)c2ccc(N=Cc3c(C)[nH]n(-c4ccc(C)cc4)c3=O)cc2)s1 | -7.49% | –
COc1cccc(OC)c1C(=O)Nc1nnc(C(C)C)s1 | – | 7.08 µM (active)
CC(C)n1c(=S)[nH]c2cc(C(F)(F)F)ccc21 | – | 31.6 µM (active)
O=C(Cc1ccc(F)cc1)N/N=C/c1ccc2c(c1)OCO2 | -2.31% | –
CC1CCC(NC(=O)C2c3ccccc3C(=O)N2Cc2ccc3c(c2)OCO3)CC1 (stereo not given) | -5.83% | –
Cn1cnc(C(F)(F)F)c1-c1ccc([N+](=O)[O-])cc1 | 18.6% | –
O=C(CSc1nn(-c2ccc(F)cc2)c(=S)s1)NC1CCS(=O)(=O)C1 (stereo not given) | -4.99% | –
NS(=O)(=O)c1ccc(CCNC(=O)CCCn2c(SCC(=O)N3CCCC3)nc3ccsc3c2=O)cc1 | -6.33% | –
COc1ccc(OC)c(S(=O)(=O)Nc2cccc(-c3ccc4nncn4n3)c2)c1 | 0.157% | –
NC(=O)COC(=O)/C=C/c1ccc2ccccc2n1 | -2.07% | –
Cc1ccccc1/[N+]([O-])=C/c1ccncc1 | – | 3.98 µM (active)
Cc1nn(-c2ccccc2)c2c1C(c1ccc(F)cc1)C(C#N)=C(N)O2 (stereo not given) | – | 3.55 µM (active)
Cc1ccnc(NS(=O)(=O)c2ccc(NC(=O)c3ccc(S(=O)(=O)N4CCOCC4)cc3)cc2)n1 | -5.25% | –
Cc1nn(-c2ccccc2)c2c1C(c1cccc([N+](=O)[O-])c1)N(c1ccccc1)C(=O)N2 (stereo not given) | -4.59% | –
O=[N+]([O-])/C(N=Nc1ccccc1)=N\Nc1ccccc1 | – | 14.1 µM (active)
CCc1nc(C)cn1S(=O)(=O)c1cc([N+](=O)[O-])ccc1Cl | – | 7.94 µM (active)
CCn1c(Cc2cccs2)nnc1SCC(=O)c1ccc(C)cc1 | – | 22.4 µM (active)
CCCCN1C(=O)/C(=C2/C=CC=CN2C)SC1=S | – | 22.4 µM (active)
CCCn1c(SCC(=O)N2CCc3ccccc32)nnc1-c1ccncc1 | -2.33% | –
O=C(COC(=O)c1ccco1)NCc1ccc(Cl)cc1 | 14.6% | –
CCN(CC)CCCNC(=O)c1ccc2c(=O)n(Cc3ccc4c(c3)OCO4)c(=S)[nH]c2c1 | -10.2% | –
COc1ccc2c(c1)O[C@@H](c1ccc3c(c1)OCO3)[C@H](OC(=O)NCc1ccco1)C2=O | -7.76% | –
CCOC(=O)c1c(N=CN(C)C)c(C#N)c2n1CCCC2 | -3% | –
CCn1cc(C(=O)N2CCN(C3CCCCC3)CC2)c2cc(OC)c(OC)cc2c1=O | -14.1% | –

Reference: PubChem BioAssay AID1030 (National Center for Advancing Translational Sciences (NCATS), 2008)
